ER stress surv: ER stress cell death inhibition. CSM14.1 thapsigargin ER stress survival, ATP luminescence. relative survival (cellular ATP), % at 15 µg/mL (by protocol). 48,000 compounds, 0.33% hits. AID 1010;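 active = survival measured by cellular ATP above 50% at 15 µg/ml in the first screen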;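 also: cell death triggered by about 15 µM thapsigargin; ATP read 24 h after thapsigargin was added; plate controls were thapsigargin with DMSO for no effect and DMSO without thapsigargin for full effect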
The depositor's hits bear a star. Many of the other results were omitted from the sample, so hits are more common in it than they were.

SMILES	ER stress surv
CCOc1ccc(C(=O)Nc2cccc(NC(=O)c3ccc(F)cc3)c2)cc1	0
CC(C)(C)c1nc2sc3c(c2c(=O)[nH]1)CCCC3	-3
COc1ccc(C2CC(=O)C3=C(C2)Nc2ccccc2NC3c2cccc(Br)c2)cc1 (stereo not given)	25
COc1cc(NC(=O)c2ccc(-c3ccc(Cl)cc3)o2)ccc1NC(=O)c1ccco1	-1
Cc1ccnc(NC(=O)C(c2ccccc2)c2ccccc2)c1	86*
COc1ccc(-c2cc(C(=O)Nc3cc([N+](=O)[O-])ccc3Cl)c3ccccc3n2)cc1OC	3
O=C(N/N=C/c1cccc([N+](=O)[O-])c1)c1cc(C2CC2)[nH]n1	8
COc1ccc(C2CC(=O)C3=C(C2)Nc2ccccc2NC3c2cc(OC)c(OC)cc2Br)cc1 (stereo not given)	4
COc1ccc(-c2cc(C(=O)Nc3c(C)cc(C)cc3C)c3ccccc3n2)cc1OC	-1
Cc1ccc(C2Nc3ccccc3NC3=C2C(=O)CC(c2ccc(Cl)cc2)C3)cc1 (stereo not given)	4
COc1ccc(C2CC(=O)C3=C(C2)Nc2ccccc2NC3c2ccc(OCc3ccccc3)c(OC)c2)cc1 (stereo not given)	0
CCN(CC)c1ccc(Nc2nc(-c3c(C)nc4ccccn34)cs2)cc1	44
O=C1C=C(c2ccccc2)CC(c2ccccc2)C1n1nnc2ccccc21 (stereo not given)	95*
O=C1c2cccnc2C(=O)N1c1ccc(Oc2ccc(N3C(=O)c4cccnc4C3=O)cc2)cc1	2
CC1(C)C(=O)N(Cc2ccccc2)c2ccccc2N1C(=O)c1ccc(Cl)cc1	4
CCc1ccc2oc(-c3cccc(NC(=O)c4ccc5c(c4)OCCO5)c3)nc2c1	-2
COc1cc(OC)c(OC)cc1CN1CCN(C(=O)c2ccc(-c3ccccc3)cc2)CC1	6
CCOC(=O)c1c(NC(=O)c2ccc(C)cc2)sc(C(=O)Nc2ccccc2C(F)(F)F)c1C	0
CC1=C(C(=O)Nc2ccc(Cl)cc2)C(c2ccccc2)NC(=S)N1 (stereo not given)	3
CCOc1ccc(C(=O)Nc2ccc(Cc3ccncc3)cc2)cc1Cl	35
CCOC(=O)c1c(Cl)cc(Cl)c(N)c1[N+](=O)[O-]	-3
O=C(Cc1cccc2ccccc12)NCCOc1ccccc1Cl	15
COc1ccc(C(=O)N/C(=C/c2ccc(Br)cc2)c2nc3ccccc3[nH]2)cc1	6
O=C1NC(=O)N(c2ccc(Cl)cc2)C(=O)/C1=C\C=C\c1ccco1	54*
O=C1CC(N2CCN(C(c3ccccc3)c3ccccc3)CC2)C(=O)N1c1ccc(F)cc1 (stereo not given)	12
SMILES	ER stress surv
COc1ccc(CN2CCN(C(=O)c3ccc(-c4ccccc4)cc3)CC2)cc1OC	-6
COc1ccc(CN2CCN(C(=O)c3ccc(-c4ccccc4)cc3)CC2)c(OC)c1	129*
CCn1c2ccccc2c2cc(CN3CCN(C(=O)c4ccc([N+](=O)[O-])cc4)CC3)ccc21	91*
CCOC(=O)c1c(C)nc(C)c(C(=O)OCC)c1-c1ccccc1	4
Cc1ccccc1C(=O)N1CCN(Cc2ccccc2)CC1	-1
O=C(Nc1cccc(Br)c1)c1cccs1	5
Cc1cccc(C)c1N(Cc1ccccc1)C(=O)c1c(F)cccc1F	0
COc1ccccc1C(NC(=O)Cc1ccccc1)c1ccc2cccnc2c1O (stereo not given)	13
COC(=O)c1ccc(OCC(=O)Nc2nc3c(s2)CCCC3)cc1	0
CCN(CC)C(=O)c1ccc(CN(c2ccc(OC)cc2)S(=O)(=O)c2ccccc2)cc1	124*
O=C(O)COc1ccccc1/C=N/NC(=O)/C(=C\c1ccc2c(c1)OCO2)NC(=O)c1ccccc1	-4
O=C1CC(c2ccccc2)CC2=C1C(c1cccc(Cl)c1Cl)Nc1ccccc1N2 (stereo not given)	-1
CC(C)CC(=O)N1CCN(Cc2ccc3ccccc3c2)CC1	-3
CCN(CC)c1ccc(Nc2nc(-c3sc(N)nc3C)cs2)cc1	72*
COc1ccc(C(=O)NCCOc2ccccc2OC)cc1OC	-3
O=C(Nc1cccc(S(=O)(=O)c2cccc(NC(=O)c3cccs3)c2)c1)c1cccs1	113*
COc1ccc(C2Nc3ccccc3C(=O)N2c2ccccc2)cc1COc1ccc(NC(C)=O)cc1 (stereo not given)	87*
O=C1CC(c2ccc(Cl)cc2)CC2=C1C(c1ccccc1[N+](=O)[O-])Nc1ccccc1N2 (stereo not given)	26
COc1cc(/C=C2/SC(=S)N(C)C2=O)ccc1OCc1cccc2ccccc12	8
COc1ccc(N2C(=O)C(Cl)=C(Nc3cc(OC)ccc3OC)C2=O)cc1	12
CC(=O)Nc1ccc(S(=O)(=O)NC(CC(=O)O)c2ccccc2)cc1 (stereo not given)	0
O=C(c1ccccc1)N1CCN(Cc2cccc(Oc3ccccc3)c2)CC1	59*
O=C1CC(c2ccccc2)CC2=C1C(c1ccc(Cl)c(Cl)c1)Nc1ccccc1N2 (stereo not given)	6
COc1ccc(N2C(=O)CC(N3CCN(C(c4ccccc4)c4ccc(Cl)cc4)CC3)C2=O)cc1 (stereo not given)	110*
COc1ccc(S(=O)(=O)N(CC(=O)NCCc2ccc(OC)c(OC)c2)Cc2ccccc2)cc1	6
SMILES	ER stress surv
CCc1ccc(OCCNc2cc(N3CCCC3)ccc2[N+](=O)[O-])cc1	12
CCCOc1ccc(C2Nc3ccccc3NC3=C2C(=O)CC(c2ccc(OC)c(OC)c2)C3)cc1 (stereo not given)	103*
O=C1CC(c2ccccc2)CC2=C1C(c1ccccc1Cl)Nc1ccccc1N2 (stereo not given)	-5
COc1cc(C=NN2CCN(Cc3ccccc3Cl)CC2)ccc1OCc1ccccc1	6
COc1ccc(NC(=O)c2c(C)c(-c3ccc(C)cc3)nc3ccccc23)c(OC)c1	68*
Cc1ccc(N2C(=O)NC(=O)/C(=C/c3cccc(Cl)c3)C2=O)cc1	7
COc1ccc(C(C)=O)cc1N1C(=O)C2C3C=CC(C3=C(c3ccccc3)c3ccccc3)C2C1=O (stereo not given)	77*
COc1ccc(-c2nc(-c3ccc(O)cc3)[nH]c2-c2ccc(OC)cc2)cc1	-10
Cc1cccc(CN2CCN(C(=O)c3ccc([N+](=O)[O-])cc3)CC2)c1	4
C[n+]1cccc(C(=O)NCCOC(=O)c2ccc(F)cc2)c1	13
O=C(NC(=S)Nc1ccc(NC(=O)c2ccco2)cc1)c1ccc(Cl)cc1	-3
CC1CC(Nc2ccccc2)c2ccccc2N1C(=O)c1ccccc1 (stereo not given)	0
COc1cc(C(=O)N2CCN(Cc3cccc(Oc4ccccc4)c3)CC2)cc(OC)c1OC	45
Cc1ccc(N(CC(=O)Nc2cccc3ccccc23)S(=O)(=O)c2ccccc2)cc1	-5
O=C1CC(c2ccc(Cl)cc2)CC2=C1C(c1ccccc1F)Nc1ccccc1N2 (stereo not given)	6
COc1ccccc1C(=O)N1CCN(Cc2ccccc2[N+](=O)[O-])CC1	3
CCOc1ccc(CN2CCN(C(=O)c3ccc([N+](=O)[O-])cc3)CC2)cc1	-2
COc1cccc(C2=NN(C(=O)c3ccc(C(C)(C)C)cc3)C(O)(C(F)(F)F)C2)c1 (stereo not given)	1
COc1cccc(-n2c(/C=C/c3cn(C)c4ccccc34)nc3ccccc3c2=O)c1	76*
Cc1cc(NC(=O)c2ccc(-c3ccc(Br)cc3)o2)ccc1NC(=O)c1ccco1	-8
Cc1ccc2c(Cl)c(C(=O)Nc3nc(-c4ccccc4)cs3)sc2c1	1
CCN(CC)c1ccc(/C=N\N2CCN(c3ccccc3)CC2)c(O)c1	8
Cc1cc(=O)[nH]c(Sc2nnc(-c3ccccc3)c3ccccc23)n1	2
COc1ccccc1CC(=O)Nc1cc(C)ccn1	7
CC(Oc1ccccc1)C(=O)NCc1ccccn1 (stereo not given)	-4
